Test results: PubChem BioAssay (NCI)
Compounds without any hit were thinned out: in the full panel of roughly 83,000, 20% have a hit.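 For each line, cells grew in 96-well plates with the test compound present at a single concentration for 48 hours.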 A number with no mark means an inactive call. Active and inactive are the calls of the source. The calls were made as follows: active = growth percent below 10; inactive = the rest.

Columns and labels:
Assay in all cases: NCI-60 one-dose screen, 48 h (100 = growth as untreated, 0 = no growth, -100 = all killed)
Details in all cases: 10 µM unless noted
SR leukemia = system: SR leukemia
RPMI-8226 leukemia = system: RPMI-8226 leukemia
OVCAR-8 ovarian = system: OVCAR-8 ovarian
OVCAR-5 ovarian = system: OVCAR-5 ovarian
OVCAR-4 ovarian = system: OVCAR-4 ovarian
SK-OV-3 ovarian = system: SK-OV-3 ovarian
IGROV1 ovarian = system: IGROV1 ovarian
OVCAR-3 ovarian = system: OVCAR-3 ovarian
HS 578T breast = system: HS 578T breast
NCI/ADR-RES ovarian = system: NCI/ADR-RES ovarian
T-47D breast = system: T-47D breast
BT-549 breast = system: BT-549 breast
MDA-MB-435 melanoma = system: MDA-MB-435 melanoma
SW-620 colon = system: SW-620 colon
MCF7 breast = system: MCF7 breast
HCT-116 colon = system: HCT-116 colon
HCC-2998 colon = system: HCC-2998 colon
KM12 colon = system: KM12 colon

SMILES	growth (SR leukemia)	growth (RPMI-8226 leukemia)	growth (OVCAR-8 ovarian)	growth (OVCAR-5 ovarian)	growth (OVCAR-4 ovarian)	growth (SK-OV-3 ovarian)	growth (IGROV1 ovarian)	growth (OVCAR-3 ovarian)	growth (HS 578T breast)	growth (NCI/ADR-RES ovarian)	growth (T-47D breast)	growth (BT-549 breast)	growth (MDA-MB-435 melanoma)	growth (SW-620 colon)	growth (MCF7 breast)	growth (HCT-116 colon)	growth (HCC-2998 colon)	growth (KM12 colon)
O=C(/C=C/c1ccc([N+](=O)[O-])cc1)c1cccc(Nc2nc(Nc3ccccc3)nc(Nc3ccccc3)n2)c1	55.8%	-60.2% (active)	70.5%	74.7%	79.8%	81%	52%	72.6%	70.2%	67.9%	47.1%	87.7%	91.7%	67.6%	15.6%	-11.9% (active)	46.1%	81.1%
CCNc1nc(-c2ccc(Cl)c(OC)c2)c(-c2ccnc(NCCNS(=O)(=O)c3ccc(Cl)cc3)n2)s1	21.5%	21.4%	37.9%	40.7%	31.8%	1.58% (active)	39.3%	-3.31% (active)	24.1%	33%	32.5%	5.74% (active)	6.21% (active)	29.5%	6.61% (active)	7.13% (active)	56.3%	48.8%
COc1ccc(N/N=C/c2ccc3c(c2)Sc2ccccc2N3C)cc1	42.2%	78.2%	65.9%	53.3%	60.7%	87.4%	55.8%	77.7%	95.1%	79.6%	51.9%	96.1%	17.6%	27.1%	32.3%	53.6%	85%	16.9%
Oc1ccc(C2OCCO2)c2cccnc12	31.8%	29.6%	24.6%	59.3%	15.3%	93.5%	74.2%	4.41% (active)	76.4%	27.5%	26.2%	64.2%	49.4%	22.3%	7.84% (active)	8.85% (active)	96.6%	72.4%
O=C(COc1ccc(/C=C2\Oc3ccccc3C2=O)cc1)Nc1nccs1	0% (active)	40.4%	41.8%	91.8%	90.3%	125%	-13.3% (active)	97.2%	107%	91.6%	115%	115%	69.4%	110%	75.6%	94.5%	97.7%	69.7%
NCCCCCNc1noc(Cc2c[nH]c3cc(Br)ccc23)n1	10.5%	4.37% (active)	28.4%	58.1%	46.8%	-1.93% (active)	34.5%	-50.2% (active)	19.8%	-13.6% (active)	25.9%	44.9%	-37% (active)	18.6%	21.8%	23%	64%	23.9%
O=c1[nH]c(CN2CCN(c3ccccc3)CC2)nc2c(Br)cc(Br)cc12	3.49% (active)	96.6%	104%	95.3%	105%	96.4%	29.4%	103%	91.7%	104%	103%	123%	108%	102%	110%	107%	101%	105%
CCCCN(CCC#N)C(N)=O	130%	113%	107%	106%	122%	109%	100%	89.7%	105%	109%	100%	109%	110%	99.2%	105%	106%	103%	105%
CN(C)CCOc1ccc(/C(=C(/CCCCCCCCCC[P+](c2ccccc2)(c2ccccc2)c2ccccc2)c2ccccc2)c2ccccc2)cc1	-53.4% (active)	-48.3% (active)	-53.5% (active)	-97.2% (active)	-81.6% (active)	-81% (active)	-76.5% (active)	-93.9% (active)	-36.4% (active)	-69% (active)	-56.2% (active)	-78.3% (active)	-98.1% (active)	-85% (active)	-77.9% (active)	-72% (active)	-83.9% (active)	-80.9% (active)
C#Cc1c(I)n(C2OC(CO[Si](C)(C)C(C)(C)C)C3OC(C)(C)OC32)c(=O)[nH]c1=O (stereo unspecified)	-41.8% (active)	-66.8% (active)	97.8%	91.9%	88.9%	107%	36.6%	-40.2% (active)	5.41% (active)	89.6%	-69.3% (active)	98.5%	81.2%	-98.3% (active)	42.1%	-49.6% (active)	-75.7% (active)	105%
Cc1nc2cccc(NCc3ccc(C(=O)NO)cc3)c2c(=O)n1-c1ccccc1	14.8%	18.5%	3.81% (active)	40%	62.2%	4.52% (active)	20.4%	43.9%	56.8%	19.2%	17.5%	73.4%	27%	7.22% (active)	67.1%	-32.6% (active)	86.3%	29.8%
COc1cccc(C(=O)Nc2cccc(NC(=O)c3ccccn3)c2)c1	77%	101%	104%	94.3%	96.4%	97.7%	101%	105%	116%	96.1%	87.4%	91.3%	93.2%	109%	83%	94%	83.2%	99.6%
COc1cccc(C2C(C#N)=C(N)Oc3c2ccc2ccccc32)c1 (stereo unspecified)	18.1%	20.7%	21.4%	40.5%	66.2%	40.1%	18.3%	-8.8% (active)	52.1%	6.19% (active)	69.5%	28.3%	6.77% (active)	30.3%	10.8%	5.1% (active)	23.6%	11.9%
N#CC1=C(N)Oc2c(ccc3ccccc23)C1c1cc2ccccc2n2nnnc12 (stereo unspecified)	3.88% (active)	-8.74% (active)	26.6%	39.4%	65%	12.5%	33.3%	-20.7% (active)	17.7%	0.93% (active)	25%	16.2%	-27.7% (active)	9.58% (active)	9.81% (active)	-5.37% (active)	46.9%	18.1%
O=C1CCc2c(sc3[nH]c(=S)n(-c4cc(C(F)(F)F)cc(C(F)(F)F)c4)c(=O)c23)C1	13.4%	-23.7% (active)	1.35% (active)	-24.4% (active)	4.84% (active)	-18.7% (active)	-10.5% (active)	-13.3% (active)	-6.29% (active)	-13.4% (active)	-34.6% (active)	3.75% (active)	7.15% (active)	18.5%	0.882% (active)	3.29% (active)	-49.1% (active)	-70.2% (active)
COc1ccc(/C=C\c2cc(OC)c(OC)c(OC)c2)cc1OCC(=O)Nc1nc2ccccc2s1	9.4% (active)	22.5%	19%	65%	49.2%	30.4%	3.36% (active)	0.388% (active)	11.3%	12.7%	18.5%	38.7%	-2.64% (active)	30%	9.7% (active)	5.14% (active)	35.6%	5.76% (active)
C=CC(=O)Nc1ccc2ncnc(Nc3cccc(NS(=O)(=O)CCC)c3Cl)c2c1	35.7%	55.4%	48.2%	36.2%	66.8%	19.6%	18.5%	12.7%	20.6%	83.4%	24.5%	35.7%	26.2%	74.4%	56.2%	67.9%	93.3%	78.4%
